PubChem BioAssay (NCATS)
Records with an inconclusive call do not appear. Entries that show only a call come without a potency. Activity calls are given as the source filed them. Unless noted, calls follow the shape of the dose curve; as a rule, active = well fitted curve in the direction sought with a large enough effect; inconclusive = small, poorly fitted or top-dose-only effect, or another doubt; inactive = no such curve, though single readings can be large; an effect the other way counts as inactive or inconclusive.

What was measured:
[1] = biological target: DNA polymerase III PolC-type (Bacillus subtilis (strain 168)) (UniProt P13267); assay: qHTS Validation Assay for the Inhibitors of DNA Replication in Gram-Positive Bacteria (AID 485295);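 also: reconstituted holoenzyme with PolC plus beta clamp SSB and primase; PicoGreen fluorescence of double-stranded DNA made on primed circular M13 template; series mostly up to about 57 µM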
Outline: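 Primed replication of single-stranded M13Gori by a four-protein B. subtilis holoenzyme is measured at room temperature. Double-stranded product is quantified by PicoGreen fluorescence after an EDTA stop; inhibition is scaled between DMSO and EDTA controls.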

[2] = biological target: Tumor susceptibility gene 101 protein (Homo sapiens) (UniProt Q99816); assay: qHTS Validation Assay for Iinhibitors of HIV-1 Budding by Blocking the Interaction of PTAP/TSG101 (AID 485342; calls by dose curve)
Outline: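 Fluorescence anisotropy measured PTAP-Tsg101 interaction. Final concentrations were 10 uM protein domain and 50 nM labeled peptide, equilibrated 20 min at room temperature.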

[3] = qHTS Validation Assay to Find Inhibitors of Chronic Active B-Cell Receptor Signaling (AID 485345; active = well fitted curve in the direction sought with a large enough effect in the main read-out, with a control signal flat, not every such curve was filed as active)
Outline: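 Read-out: ratio of filter-corrected green (IkappaBalpha fusion) to red (native) luciferase signal in doxycycline-induced TMD8 cells after 4 h at 37C. Titration spanned 46 uM–3 nM; Data were normalised to basal cells and 10 uM MG-132 wells.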

[4] = biological target: Beta-2 adrenergic receptor (Homo sapiens) (UniProt P07550); assay: qHTS validation assay of beta-arrestin-biased ligands of beta2-adrenergic receptor (AID 485366)
Outline: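 Agonist activity is measured as luciferase luminescence downstream of beta-arrestin recruitment to recombinant beta2-AR in Tango cells. Exposure lasts 18 hr at 37 degrees C, and curves are categorized by r2, response size and activity.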

[5] = Quantitative high throughput screen for delayed death inhibitors of the malarial parasite plastid, 96 hour incubation (AID 488745); also: series mostly up to about 29 µM; nearly all actives have a fitted effect of over 70% in size
Outline: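 Two-generation (96 h) exposure of luciferase-reporter P. falciparum in erythrocytes, 2% hematocrit, 0.1% parasitemia final, 37 C, 5% CO2, RPMI 1640 with 0.5% Albumax. Growth inhibition scored by reduced luminescence.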

[6] = Quantitative high throughput screen for delayed death inhibitors of the malarial parasite plastid, 48 hour incubation (AID 488752); also: nearly all actives have a fitted effect of over 65% in size
Outline: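 Cultures: infected erythrocytes at final 2% hematocrit and 0.1% parasitemia in Albumax-supplemented RPMI. Parasites express integrated firefly luciferase. Incubation with compound lasts 48 h before luminescent detection of remaining reporter activity.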

[7] = biological target: Thioredoxin reductase 1, cytoplasmic (Rattus norvegicus) (UniProt O89049); assay: qHTS Assay for Substrates of Mammalian Selenoprotein Thioredoxin Reductase 1 (TrxR1) (AID 488772);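 also: series mostly up to about 57 µM; a drop in NADPH fluorescence below the no-compound background marks a TrxR1 substrate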
Outline: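 In this dual-purpose format, potential substrates are identified from the first fluorescence read after selenite addition, not from the 8-minute delta. Rat enzyme is preincubated with NADPH and then with compound at ~22 deg C.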

[8] = biological target: Flap endonuclease 1 (Homo sapiens) (UniProt P39748); assay: qHTS Validation Assay for the Inhibitors of Human Flap endonuclease 1 (FEN1) (AID 488816); also: potency is read from the fitted curve at half-maximal effect
Outline: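 qHTS format: compounds and 10 nM FEN1 incubated 15 min at room temperature before adding 50 nM substrate. Cleavage followed by reads at 0 and 15 min; normalized data fitted to a four-parameter Hill curve.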

[9] = biological target: M-phase phosphoprotein 8 (Homo sapiens) (UniProt Q99549); assay: qHTS Validation Assay for Inhibitors for MPP8 Chromodomain Interactions with Methylated Histone Tails (AID 488949);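 also: AlphaScreen signal from MPP8 chromodomain bound to biotinylated H3K9me3 peptide; top concentration of the series differs between compounds; nearly all actives have a fitted effect of over 55% in size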
Outline: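 Disruption of the preformed MPP8–trimethyl-H3K9 peptide complex (both 50 nM, 30 min, RT) is measured after 30 min compound exposure, using AlphaScreen proximity beads; aurintricarboxylic acid titration serves as plate control.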

[10] = biological target: Thioredoxin reductase 1, cytoplasmic (Rattus norvegicus) (UniProt O89049); assay: qHTS Assay for Inhibitors of Mammalian Selenoprotein Thioredoxin Reductase 1 (TrxR1) (AID 488773); details: Potency: inhibition; also: nearly all actives have a fitted effect of over 40% in size; also: potency is read from the fitted curve at half-maximal effect
Outline: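 Inhibition is scored from the loss of NADPH fluorescence between first and last reads of an 8-min kinetic run. Selenite (400 uM) was the substrate, added after 15 min compound preincubation at room temperature.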

Chain of Tumor susceptibility gene 101 protein (Homo sapiens) (Q99816 whole entry, looked up, the tested form may be a part): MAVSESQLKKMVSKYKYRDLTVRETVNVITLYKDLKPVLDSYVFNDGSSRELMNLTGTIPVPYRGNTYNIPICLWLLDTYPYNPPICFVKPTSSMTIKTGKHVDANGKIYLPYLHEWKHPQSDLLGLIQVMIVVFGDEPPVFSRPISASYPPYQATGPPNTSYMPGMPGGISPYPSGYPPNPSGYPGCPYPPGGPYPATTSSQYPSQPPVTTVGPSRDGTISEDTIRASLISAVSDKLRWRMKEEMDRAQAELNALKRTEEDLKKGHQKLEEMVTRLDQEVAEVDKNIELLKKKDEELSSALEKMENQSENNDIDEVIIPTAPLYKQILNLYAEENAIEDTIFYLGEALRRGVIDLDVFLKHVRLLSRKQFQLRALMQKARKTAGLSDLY
Chain of Thioredoxin reductase 1, cytoplasmic (Rattus norvegicus) (O89049 whole entry, looked up): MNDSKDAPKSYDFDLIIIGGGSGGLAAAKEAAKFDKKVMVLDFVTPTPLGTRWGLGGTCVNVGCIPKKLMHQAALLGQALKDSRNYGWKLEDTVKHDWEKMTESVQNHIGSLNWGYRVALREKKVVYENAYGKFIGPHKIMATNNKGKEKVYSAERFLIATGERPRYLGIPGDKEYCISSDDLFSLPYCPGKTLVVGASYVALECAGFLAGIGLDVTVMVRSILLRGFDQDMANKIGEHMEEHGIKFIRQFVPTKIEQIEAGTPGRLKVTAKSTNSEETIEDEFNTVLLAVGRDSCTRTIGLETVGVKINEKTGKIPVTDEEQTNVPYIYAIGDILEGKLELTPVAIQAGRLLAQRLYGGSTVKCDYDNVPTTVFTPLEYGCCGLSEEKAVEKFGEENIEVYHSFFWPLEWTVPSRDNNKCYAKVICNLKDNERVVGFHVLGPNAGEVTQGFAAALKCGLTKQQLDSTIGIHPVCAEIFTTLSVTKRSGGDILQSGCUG
Chain of M-phase phosphoprotein 8 (Homo sapiens) (Q99549 whole entry, looked up): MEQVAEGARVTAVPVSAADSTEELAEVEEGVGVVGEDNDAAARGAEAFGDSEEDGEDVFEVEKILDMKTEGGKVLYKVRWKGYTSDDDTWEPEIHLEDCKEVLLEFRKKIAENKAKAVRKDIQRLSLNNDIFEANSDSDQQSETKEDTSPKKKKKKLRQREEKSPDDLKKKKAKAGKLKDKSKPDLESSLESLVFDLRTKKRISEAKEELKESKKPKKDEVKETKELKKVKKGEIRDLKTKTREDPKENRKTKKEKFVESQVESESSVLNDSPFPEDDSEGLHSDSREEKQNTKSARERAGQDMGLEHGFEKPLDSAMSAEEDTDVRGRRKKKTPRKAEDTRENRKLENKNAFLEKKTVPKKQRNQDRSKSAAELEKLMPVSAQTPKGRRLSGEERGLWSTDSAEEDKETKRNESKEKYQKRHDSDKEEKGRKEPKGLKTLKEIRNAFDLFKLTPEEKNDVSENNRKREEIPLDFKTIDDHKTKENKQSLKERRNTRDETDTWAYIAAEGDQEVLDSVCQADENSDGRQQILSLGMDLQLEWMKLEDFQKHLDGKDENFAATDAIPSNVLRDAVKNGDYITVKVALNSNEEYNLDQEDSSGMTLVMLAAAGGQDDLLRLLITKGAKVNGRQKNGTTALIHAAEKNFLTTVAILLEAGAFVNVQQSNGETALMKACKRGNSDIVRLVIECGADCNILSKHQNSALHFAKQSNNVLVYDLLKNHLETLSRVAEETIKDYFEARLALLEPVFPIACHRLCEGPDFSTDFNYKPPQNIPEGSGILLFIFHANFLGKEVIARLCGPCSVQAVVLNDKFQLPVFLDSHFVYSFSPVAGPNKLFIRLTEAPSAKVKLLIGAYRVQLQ
Chain of DNA polymerase III PolC-type (Bacillus subtilis (strain 168)) (P13267 whole entry, looked up): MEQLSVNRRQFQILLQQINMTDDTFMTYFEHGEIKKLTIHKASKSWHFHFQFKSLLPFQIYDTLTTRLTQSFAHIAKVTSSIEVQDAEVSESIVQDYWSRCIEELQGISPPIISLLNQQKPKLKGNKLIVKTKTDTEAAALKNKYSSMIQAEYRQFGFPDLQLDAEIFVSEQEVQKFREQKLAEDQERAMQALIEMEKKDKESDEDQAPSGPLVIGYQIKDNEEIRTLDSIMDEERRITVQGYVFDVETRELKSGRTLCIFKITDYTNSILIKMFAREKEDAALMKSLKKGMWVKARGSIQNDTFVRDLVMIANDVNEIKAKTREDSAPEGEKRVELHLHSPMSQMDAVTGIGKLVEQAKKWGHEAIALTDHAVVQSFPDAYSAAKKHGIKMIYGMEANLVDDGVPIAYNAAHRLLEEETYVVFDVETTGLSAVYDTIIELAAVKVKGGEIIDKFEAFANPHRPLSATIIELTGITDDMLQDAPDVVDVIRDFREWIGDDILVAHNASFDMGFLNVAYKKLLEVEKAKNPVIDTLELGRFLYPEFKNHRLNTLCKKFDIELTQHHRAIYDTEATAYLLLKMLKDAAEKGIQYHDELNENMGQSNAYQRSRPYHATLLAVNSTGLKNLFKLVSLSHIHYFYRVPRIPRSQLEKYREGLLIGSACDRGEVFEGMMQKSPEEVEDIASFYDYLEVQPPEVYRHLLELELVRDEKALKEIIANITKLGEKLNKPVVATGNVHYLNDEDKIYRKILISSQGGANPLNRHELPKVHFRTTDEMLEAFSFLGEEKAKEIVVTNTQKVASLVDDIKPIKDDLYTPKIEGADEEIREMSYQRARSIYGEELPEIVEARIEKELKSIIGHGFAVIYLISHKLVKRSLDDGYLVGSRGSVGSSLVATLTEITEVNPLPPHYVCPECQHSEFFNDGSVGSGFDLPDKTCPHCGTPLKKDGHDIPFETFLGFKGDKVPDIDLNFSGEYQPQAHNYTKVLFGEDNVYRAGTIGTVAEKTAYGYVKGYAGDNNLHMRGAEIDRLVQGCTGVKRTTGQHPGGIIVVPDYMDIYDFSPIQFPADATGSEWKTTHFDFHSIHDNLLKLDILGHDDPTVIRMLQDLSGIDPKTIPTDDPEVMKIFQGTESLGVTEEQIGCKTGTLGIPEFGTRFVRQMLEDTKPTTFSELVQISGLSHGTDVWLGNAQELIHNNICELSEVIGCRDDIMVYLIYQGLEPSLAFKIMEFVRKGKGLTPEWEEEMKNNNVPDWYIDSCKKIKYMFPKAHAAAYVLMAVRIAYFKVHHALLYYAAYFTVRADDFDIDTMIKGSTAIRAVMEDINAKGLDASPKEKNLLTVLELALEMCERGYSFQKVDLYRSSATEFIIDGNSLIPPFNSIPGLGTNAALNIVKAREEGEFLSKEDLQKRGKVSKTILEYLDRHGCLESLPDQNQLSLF
Chain of Beta-2 adrenergic receptor (Homo sapiens) (P07550 whole entry, looked up): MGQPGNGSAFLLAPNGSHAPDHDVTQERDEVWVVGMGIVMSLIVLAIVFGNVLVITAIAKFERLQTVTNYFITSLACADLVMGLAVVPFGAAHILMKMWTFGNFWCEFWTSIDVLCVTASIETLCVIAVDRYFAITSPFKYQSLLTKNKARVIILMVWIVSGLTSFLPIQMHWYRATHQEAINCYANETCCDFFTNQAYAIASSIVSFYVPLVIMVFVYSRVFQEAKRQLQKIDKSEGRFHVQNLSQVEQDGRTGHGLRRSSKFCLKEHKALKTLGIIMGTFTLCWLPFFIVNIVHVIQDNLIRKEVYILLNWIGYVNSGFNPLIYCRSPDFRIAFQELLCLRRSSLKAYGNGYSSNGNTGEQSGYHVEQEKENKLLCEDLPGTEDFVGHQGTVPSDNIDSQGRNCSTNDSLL
Chain of Flap endonuclease 1 (Homo sapiens) (P39748 whole entry, looked up): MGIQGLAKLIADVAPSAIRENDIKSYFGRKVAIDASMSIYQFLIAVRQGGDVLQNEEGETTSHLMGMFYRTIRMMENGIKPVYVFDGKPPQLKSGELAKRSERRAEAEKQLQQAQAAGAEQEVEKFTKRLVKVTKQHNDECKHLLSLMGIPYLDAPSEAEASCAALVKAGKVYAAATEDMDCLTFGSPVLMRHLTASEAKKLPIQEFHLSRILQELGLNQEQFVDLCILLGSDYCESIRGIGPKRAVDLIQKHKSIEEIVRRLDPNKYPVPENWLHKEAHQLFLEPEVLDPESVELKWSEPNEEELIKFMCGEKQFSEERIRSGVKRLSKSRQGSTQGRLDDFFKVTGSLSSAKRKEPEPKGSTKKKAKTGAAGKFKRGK

Structure (SMILES) | Potency [1] | outcome [2] | outcome [3] | outcome [4] | Potency [5] | Potency [6] | outcome [7] | Potency [8] | Potency [9] | Potency [10]
CNCC(O)c1ccc(O)cc1 (configuration not stated) | inactive | inactive | inactive | inactive | inactive | inactive | inactive | inactive | inactive | –
CC(CCc1ccccc1)NC(C)C(O)c1ccc(O)cc1 (configuration not stated) | inactive | inactive | inactive | inactive | inactive | inactive | inactive | inactive | inactive | inactive
COc1ccc(C(CN(C)C)C2(O)CCCCC2)cc1 (configuration not stated) | inactive | inactive | inactive | inactive | – | – | inactive | inactive | inactive | inactive
COc1ccccc1N1CCNCC1 | inactive | inactive | inactive | inactive | inactive | inactive | inactive | inactive | inactive | –
CCCN1CCC[C@@H]2Cc3[nH]ncc3C[C@H]21 | inactive | inactive | inactive | inactive | – | – | inactive | inactive | inactive | inactive
Cc1cccc(C)c1NC1=NCCCS1 | inactive | inactive | inactive | inactive | – | inactive | inactive | – | inactive | inactive
Nc1ccncc1 | inactive | inactive | inactive | inactive | inactive | inactive | inactive | inactive | inactive | inactive
CC(C)=CCOc1c2occc2cc2ccc(=O)oc12 | inactive | inactive | inactive | inactive | – | – | inactive | inactive | inactive | inactive
CCCN1CCC[C@@H]2Cc3nc(N)ncc3C[C@H]21 | inactive | inactive | inactive | inactive | inactive | inactive | inactive | inactive | inactive | inactive
c1ccc2c(c1)OCC(C1=NCCN1)O2 (configuration not stated) | inactive | inactive | – | inactive | inactive | inactive | inactive | inactive | inactive | 7.52 µM (active)
CC(=O)[C@H]1CC[C@H]2[C@@H]3CC[C@H]4C[C@](C)(O)CC[C@]4(C)[C@H]3CC[C@]12C | inactive | inactive | inactive | inactive | – | – | inactive | inactive | inactive | inactive
NCC1(CC(=O)O)CCCCC1 | inactive | inactive | inactive | inactive | inactive | inactive | inactive | inactive | inactive | inactive
c1ccc(C2CC2)c(OCC2=NCCN2)c1 | inactive | inactive | inactive | inactive | inactive | inactive | inactive | inactive | inactive | inactive
O=C1NCN(c2ccccc2)C12CCN(CC1COc3ccccc3O1)CC2 (configuration not stated) | inactive | inactive | inactive | inactive | inactive | inactive | inactive | inactive | inactive | inactive
CC(=O)[C@H]1CC[C@H]2[C@@H]3CC[C@H]4C[C@H](O)CC[C@]4(C)[C@H]3C(=O)C[C@]12C | inactive | inactive | inactive | inactive | inactive | inactive | inactive | inactive | inactive | inactive
Cc1ncc(CNC(=O)N(CCCl)N=O)c(N)n1 | inactive | inactive | inactive | inactive | inactive | inactive | inactive | inactive | inactive | inactive
NCC(O)c1ccc(O)cc1 (configuration not stated) | inactive | inactive | inactive | inactive | inactive | inactive | inactive | inactive | inactive | inactive
C[C@@H]1O[C@@H](O[C@H]2C[C@@H](O)[C@]3(CO)[C@H]4[C@H](O)C[C@]5(C)[C@@H](C6=CC(=O)OC6)CC[C@]5(O)[C@@H]4CC[C@]3(O)C2)[C@H](O)[C@H](O)[C@H]1O | inactive | inactive | inactive | inactive | inactive | inactive | inactive | inactive | inactive | inactive
NN=C(N)N | inactive | inactive | inactive | inactive | inactive | inactive | inactive | inactive | inactive | inactive
CCCC(C)(COC(N)=O)COC(=O)NC(C)C (configuration not stated) | inactive | inactive | inactive | inactive | inactive | inactive | inactive | inactive | inactive | inactive
NCC(CC(=O)O)c1ccc(Cl)cc1 (configuration not stated) | inactive | inactive | inactive | inactive | inactive | inactive | inactive | inactive | inactive | inactive
CCC1(C2=NCCN2)Cc2ccccc2O1 (configuration not stated) | inactive | inactive | inactive | inactive | inactive | inactive | inactive | inactive | inactive | inactive
Cc1cccc(C)c1NC(=O)CN1CCCC1=O | inactive | inactive | inactive | inactive | – | – | inactive | inactive | inactive | inactive
CC(O)(CS(=O)(=O)c1ccc(F)cc1)C(=O)Nc1ccc(C#N)c(C(F)(F)F)c1 (configuration not stated) | inactive | inactive | inactive | inactive | – | – | inactive | inactive | inactive | inactive
N#CC(C#N)=Cc1ccc(O)c(O)c1 | inactive | inactive | inactive | inactive | – | inactive | inactive | 18.9 µM (active) | – | 16.8 µM (active)
CC[C@@H](CO)NC(=O)[C@@H]1C=C2c3cccc4[nH]cc(c34)C[C@H]2N(C)C1 | – | – | inactive | – | – | – | – | – | – | –
